Source: PubChem BioAssay (NCI)
Where “and” joins values, the source holds several entries; their conditions need not be identical. Identical values can stand only once. Compounds without any hit were thinned out: in the full panel of roughly 83,000, 20% have a hit.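 Step 1: grow cells in 96-well plates. Step 2: add test compound at a single concentration. Step 3: incubate 48 h. Step 4: record percent growth.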 Calls of active or inactive are those of the source. Rule for the calls: active = growth percent below 10; inactive = the rest.

System: MDA-MB-468 breast
Test: NCI-60 one-dose screen, 48 h (100 = growth as untreated, 0 = no growth, -100 = all killed)
Details: 10 µM unless noted

| Structure (SMILES) | growth |
| --- | --- |
| C=CC(=O)NC(O)C(Cl)(Cl)Cl (stereo not given) | 121% (inactive) |
| CC(C)=CCc1c2c(c(O)c3c1O[C@]14C(=C[C@@H]5C[C@H]1C(C)(C)O[C@@]4(C/C=C(/C)C(=O)O)C5=O)C3=O)C=CC(C)(C)O2 | -80.8% (active) |
| CC1CCCC(C[N+](C)(C)C)C1=O (stereo not given) | 97.3% (inactive) |
| CC(C)=CCc1c(O)c(C(=O)CC(C)C)c(O)c2c(-c3ccccc3)cc(=O)oc12 | 23.1% (inactive) |
| COc1ccc(/C(C)=C(\c2ccc(OCCN3CCOCC3)cc2)c2ccc(OC(=O)Cc3ccccc3)cc2)cc1 | 104% (inactive) |
| O=C(O)CNC(=O)c1ccccc1 | 122% (inactive) |
| COc1ccc(/C=C\c2cc(OC)c(OC)c(OC)c2)cc1NC(=O)/C=C/c1ccc(OC)c(OC)c1 | 1.52% (active) |
| CNC(=O)Oc1cc(C(C)C)ccc1Sc1ccc(C(C)C)cc1OC(=O)NC | 56.5% (inactive) |
| Nc1nc(=S)nc(N)[nH]1 | 99.3% (inactive) |
| CC(C)(NC(=O)c1nn(CCCCCF)c2ccccc12)c1ccccc1 | 93.9% (inactive) |
| CN(C)CC1(N)C(=O)NC(=O)NC1=O | 94.6% (inactive) |
| CCCCN1CCCC[C@@H]1C(=O)N[C@H](C(=O)N(C)[C@H](CCc1nc(C(=O)N[C@@H](Cc2ccccc2)C[C@H](C)C(=O)OC)cs1)C(C)C)[C@@H](C)CC | -1.75% (active) |
| CC1=C2C(=C[C@@](C)(COC(=O)c3ccc(S(=O)(=O)F)cc3)[C@@H]2O)C(=O)[C@](C)(O)C12CC2 | -78.8% (active) |
| ClCCN(CCCl)c1nc(Cl)c(C2CC(c3ccccc3)=NN2c2ccccc2)s1 (stereo not given) | 75.4% (inactive) |
| O=C(/C=C/c1ccccc1)N[C@@H](CO)Cc1cnc[nH]1 | 102% (inactive) |
| O=C=Nc1ccc(Br)cc1 | 83.1% (inactive) |
| CC1=C(CCCNS(C)(=O)=O)C2=C(C)C3(CC3)[C@@](C)(O)C(=O)C2=C1 | -80.9% (active) |
| COC(=O)CC12CC(NC(=O)c3csc([C@@H](C[C@H](C(C)C)N(C)C(=O)[C@@H](NC(=O)[C@H]4CCCCN4C)C(C)C)OC(C)=O)n3)(C1)C2 | 38.6% (inactive) |
| NC(=O)C(Br)c1ccccc1 (stereo not given) | 57.5% (inactive) |
| C[C@]12CC[C@H](O)C[C@@H]1CC[C@@H]1[C@@H]2CC[C@]2(C)OC(=O)CC[C@@H]12 | 106% (inactive) |

| Structure (SMILES) | growth |
| --- | --- |
| CC[C@H](C)[C@H](NC(=O)[C@H]1CCCCN1C)C(=O)N(C)[C@H](C[C@@H](O)c1nc(C(=O)N[C@@H](Cc2ccccc2)C[C@H](C)C(=O)O)cs1)C(C)C | 70.1% (inactive) |
| O=C(O)CNCP(=O)(O)O | 102% (inactive) |
| O=CN1N=C(c2ccccc2)CC1c1sc(N(CCCl)CCCl)nc1Cl (stereo not given) | 94% (inactive) |
| CCOc1ccc(C(O)CN(C)Cc2ccccc2)cc1Cl (stereo not given) | 100% (inactive) |
| Clc1ccc(COC(Cn2ccnc2)c2ccc(Cl)cc2Cl)c(Cl)c1 (stereo not given) | 33.3% (inactive) |
| CCC(=O)Nc1ccc(Cl)c(Cl)c1 | 101% (inactive) |
| CC(=O)C(c1c(O)c2ccccc2oc1=O)c1cc(=O)oc2c1ccc1ccccc12 (stereo not given) | 96.6% (inactive) |
| [Cl][Hg][c]1cc(Br)cc(Br)c1 | 7.71% (active) |
| CN(CCCCN(C)CCOS(C)(=O)=O)CCOS(C)(=O)=O | 76.9% (inactive) |
| CC(=O)/C=C/c1ccc2c(c1)OCO2 | 96.6% (inactive) |
| C[C@]12CC[C@@H]3C4=C(CC[C@H]3[C@@H]1CC[C@@H]2O)CC(=O)CC4 | 101% (inactive) |
| C=C1C(=O)OC2CC3(C)OC3C3OC3C3=CC(OC3=O)C12 (stereo not given) | 32.8% (inactive) and 65.2% (inactive) |
| CCC1CCC(=O)O1 (stereo not given) | 99.3% (inactive) and 109% (inactive) |
| C[C@@H]1CCC/C=C/[C@H]2C[C@@H](O)C[C@@H]2[C@@H](O)/C=C/C(=O)O1 | -21.4% (active) |
| C/C(=C\c1cc(C(F)(F)F)nn1CCNC(=O)OC(C)(C)C)[C@@H]1C[C@@H]2O[C@]2(C)CCC[C@H](C)[C@H](O)[C@@H](C)C(=O)C(C)(C)[C@@H](O)CC(=O)O1 | 58.6% (inactive) |
| CCCCNCCc1ccccn1 | 117% (inactive) |
| CC1CN1CCCCN1CC1C (stereo not given) | 101% (inactive) |
| C[N+]12CN3CN(CN(C3)C1)C2 | 119% (inactive) |
| CNC(=O)Oc1ccc(Cl)cc1SSc1cc(Cl)ccc1OC(=O)NC | 85.2% (inactive) |
| Cc1cc(C(C)(C)C)ccc1O | 99.3% (inactive) |
